# Laboratory results as given in PubChem BioAssay AID1578 (Sanford-Burnham Center for Chemical Genomics, 2009).
# About 3,000 (1%) of roughly 290,000 compounds were called active. The full list was thinned out, with actives kept by preference. Unmarked numbers belong to inactive results. No stated cut-off is given here; in the data, active means inhibition mostly above about 36% (no sharp cut-off); inactive means mostly below about 34%.
# Assay: NOD1 signaling inhibitors, primary screen, cell-based, luminescence, uHTS (AID 1578);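 further: HEK-293T reporter cells stimulated with the NOD1 agonist gamma-tri-DAP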
# Details: NOD1-driven NF-kB luciferase reporter cells, at 4 µM, active compounds read high
row,Structure (SMILES),inhibition
1,CCC1=C/C(=C/c2sc3ccccc3[n+]2CC)CC(C)(C)C1,-7.6%
2,CCN1C(=O)C(CC(=O)Nc2ccc(OC)cc2)N(CCCN2CCN(c3ccc(F)cc3)CC2)C1=S (stereo unspecified),-47.7%
3,CC1(C)CC(=O)C(C=NCC2CCNCC2)=C(O)C1,-6.2%
4,O=C(CSc1ncccc1C(=O)O)NC12CC3CC(CC(C3)C1)C2,-37.8%
5,Nc1ccc(NC2C[C@@H](C(=O)O)NC2=O)cc1 (stereo partly specified),-25.3%
6,Cc1c(NC(=O)Nc2cccc(C#N)c2)c(=O)n(-c2ccccc2)n1C,-8.2%
7,Cc1ccc2nc(-c3ccccc3)cn2c1,18%
8,CC(C)(C)N=Cc1c(O)ccc2oc3c(c12)CCCC3,-1.4%
9,COc1ccc(/C=C/c2c(-c3ccc(OC)cc3)oc3ccc(-c4ccc(OC)cc4)cc23)cc1,-16.5%
10,COc1ccc(CCNC(=O)C2CC(=O)N(C3CCCCCCC3)C2)cc1OC (stereo unspecified),-23.8%
11,COC(=O)c1ccc(CSc2n[nH]c(-c3ccccc3)n2)o1,-16.9%
12,COc1ccc(CNC(=O)CN(Cc2ccc(F)cc2)C(=O)c2csnn2)cc1,-24.5%
13,O=C(O)Cc1ccc(NC(=O)Cc2ccc3ccccc3c2)cc1,-30.6%
14,CCC(C)C(Nc1ncnc2scc(-c3ccccc3)c12)C(=O)O (stereo unspecified),-21%
15,COCCn1c(=S)[nH]c2cc(C(=O)N3CCN(c4cccc(Cl)c4)CC3)ccc2c1=O,13.3%
16,COc1ccc(-c2noc(N3CCC(C(=O)NCc4ccc(F)cc4)CC3)n2)cc1,-38.2%
17,COc1ccccc1S(=O)(=O)N1CCC(C(=O)O)(c2ccccc2)CC1,14.5%
18,O=C(O)CCc1[nH]c2ccccc2c1Sc1ccccc1,2.8%
19,CCn1cc(Cl)c(C(=O)N2N=C(c3ccc4ccccc4c3)CC2c2ccccc2O)n1 (stereo unspecified),61.4% (active)
20,CN(CC(=O)Nc1ccccc1Cl)C(=O)c1cc(=O)[nH]c2ccccc12,-12.4%
21,Oc1[nH]c(N=C2N=c3ccccc3=N2)c2ccccc12,42.6% (active)
22,COc1ccc(N=Cc2cccc(C)c2O)cc1Cl,-10%
23,CCCc1sc(N/N=C/c2ccccn2)nc1-c1ccc(Br)cc1,-37.7%
24,OC(CC#CCN1CCCCC1)(c1ccccc1)c1ccccc1,-4.1%

row,Structure (SMILES),inhibition
1,Cc1cc(C(=O)CCl)c(C)n1CC1COc2ccccc2O1 (stereo unspecified),51.3% (active)
2,O=C(N/N=C/c1ccc(O)cc1)c1ccc(NC(=O)c2ccccc2Br)cc1,-3.3%
3,CCOc1ccc(NC(=O)CCSc2nnc(C)s2)cc1,7.9%
4,O=C(CSc1nnc(Cn2c(=O)sc3ccccc32)n1CCc1ccccc1)N1CCOCC1,-11.3%
5,COc1ccc(Cn2c3nc4ccccc4nc3c3c(=O)n(Cc4ccco4)c(C)nc32)cc1,110% (active)
6,COc1cccc(/C=N/c2oc(-c3ccccc3)cc2C#N)c1O,-11%
7,CCN(CC)CCNC(=O)CS(=O)Cc1nc(-c2ccc(C)cc2)oc1C (stereo unspecified),13.6%
8,COc1ccc(NC(=O)Nc2cnccn2)c(OC)c1,-27.1%
9,O=C(Nc1ccccc1F)C1CCN(C(=O)NCc2ccccc2)CC1,-18%
10,Cc1ccc(C)c(C(=O)CN2C(=O)c3ccccc3C2=O)c1,56.5% (active)
11,CSCCC(NC(=O)c1cccc(C)c1)C(=O)O (stereo unspecified),2%
12,Cc1cc(Sc2nnc(/N=C/N(C)C)s2)c2ccccc2n1,46.4% (active)
13,CC(C)CCNC(=O)c1nn(Cc2ccccc2)c(=O)c2ccccc12,-6.4%
14,c1ccc(COc2cccc(CNCc3cccs3)c2)cc1,-31.8%
15,Cc1c(C(=O)N2CCCCC2)sc(NC(=O)c2ccco2)c1C#N,-0.9%
16,CSc1ccc(S(=O)(=O)N2CCC(C(=O)NCCN3CCOCC3)CC2)cc1,-17.3%
17,CC(C)NC(=O)CCCc1c[nH]c2ccccc12,-33%
18,COC(=O)C(Cc1ccccc1)NC(=O)CC(C)CC(=O)Nc1ccc(C)cc1 (stereo unspecified),-13.8%
19,Cc1ccc(C(=O)NCC(=O)N2CCN(S(=O)(=O)c3cccs3)CC2)s1,-28.4%
20,CC(=O)N1c2ccccc2C2(C)C(C1(C)C)C2(Cl)Cl (stereo unspecified),60.4% (active)
21,Cc1cc(C)cc(C(=O)NCC(=O)NCc2ccc(S(N)(=O)=O)cc2)c1,-5.1%
22,C[n+]1c(/C=C/c2ccc(O)cc2)ccc2ccccc21,-15.4%
23,Cc1sc2nc(NCCO)[nH]c(=O)c2c1C,-16%
24,CCOC(=O)c1ccc(N2C(=O)CC(C)(CC)CC2=O)cc1,-5%

row,Structure (SMILES),inhibition
1,Cn1c(SCC(=O)NC2CCCCC2)nnc1-c1cccc(N)c1,46.1% (active)
2,CCc1nc(SCC(=O)N2CCCc3ccccc32)c2oc3ccccc3c2n1,0.5%
3,CCc1cccc2c(C(=O)COC(=O)C3=NNC(=O)CC3)c[nH]c12,-12.4%
4,COc1ccc(/C=N/NC(=O)c2ccc(Br)cc2)c(OC)c1,-40.4%
5,O=C1NC(=S)S/C1=C\C=C\c1ccc([N+](=O)[O-])o1,39.6% (active)
6,CC1(C)CC(=O)C2=C(C1)OC(N)=C(C#N)[C@@]21C(=O)N(CC(N)=O)c2ccccc21,-14.4%
7,Cc1ccc(N=Cc2nc(-c3ccc(C)cc3)oc2O)cc1,21.9%
8,O=C(c1ccccc1)N1CCC(c2nc(-c3ccc(S(=O)(=O)N4CCOCC4)cc3)no2)CC1,18.2%
9,CC1(C)Cc2ccccc2C2=NNC(=O)C2=N1,41.8% (active)
10,CC(=O)Nc1ccc(OCc2nnc(-c3ccc(Cl)cc3)o2)cc1,-27.9%
11,CC(=O)Nc1ccc(NC(=O)/C=C/c2cccc(C(F)(F)F)c2)cc1,-14.7%
12,COCCN(Cc1cc2cc(C)ccc2n2nnnc12)C(=S)Nc1cccc(C)c1,33.3%
13,CCCCn1c(O)c(N=NC(=O)c2ccncc2)c2cc(Br)ccc21,46.8%
14,CCOC(=O)NC1(C(F)(F)F)C(=O)N(Cc2ccccc2)C2=C1C(=O)CC(C)(C)C2 (stereo unspecified),0.2%
15,CC1CCCN(C(=O)CCNS(=O)(=O)c2ccc3c(c2)oc(=O)n3C)C1 (stereo unspecified),-23.9%
16,CC(C)Cn1c(N)c(C(=O)COC(=O)c2ccccc2Cl)c(=O)n(C)c1=O,-12.9%
17,CC1(C)CC(=O)c2c(O)cc(O)cc2O1,-18.9%
18,COc1cc(/C=C(\C#N)C(=O)NC2CCCCC2C)ccc1OS(=O)(=O)c1ccc(C)cc1 (stereo unspecified),75.9% (active)
19,O=S(=O)(c1ccccc1)N(Cc1ccccc1)c1ccccn1,-18.3%
20,CCOC(=O)c1c(CSc2ccc(C)cc2)n(C)c2cc(Br)c(O)c(CN(C)C)c12,-29.9%
21,C=CCNC(=O)CN(c1ccc(F)c(Cl)c1)S(C)(=O)=O,-17.3%
22,COc1ccc(-c2[nH]c(-c3ccc(C)cc3)nc2SCC(=O)Nc2nccs2)cc1,-13.3%
23,N#CC(C(=O)OC1CCCCC1)c1nc2ccccc2nc1N1CCCCC1 (stereo unspecified),4.5%
24,COc1cccc(CN(Cc2ccco2)C(c2ccc(F)cc2)c2nnnn2C(C)(C)C)c1 (stereo unspecified),50.8% (active)

row,Structure (SMILES),inhibition
1,Cc1c(C)c2ccc(OCC(=O)Nc3cccnc3)cc2oc1=O,-45.6%
2,COc1cc(OC)c2cc(C(=O)N[C@H](C(=O)N3CCC[C@H]3C(=O)O)C(C)C)n(C)c2c1,-17.5%
3,N#Cc1c(NC(=O)c2ccccc2)sc2c1CCC2,-29.6%
4,O=C(CSc1nnc(CNC(=O)c2c(F)cccc2F)o1)NCc1ccccc1,-29.1%
5,Cc1sc2nc(CSCC(=O)N(CCC#N)c3ccccc3)[nH]c(=O)c2c1C,-2.8%
6,COc1cccc(CN2CCNC(=O)C2CC(=O)N(C)C2CCCCC2)c1 (stereo unspecified),-1.2%
7,CCOc1cccc(NC(=O)C2CC(=O)N(C)C(=Nc3cccc(F)c3)S2)c1 (stereo unspecified),73.6% (active)
8,Oc1ccc(/C=N\Nc2nncc(-c3ccccc3)n2)cc1,59.3% (active)
9,CC(C)C(=O)Nc1ccc(C(=O)NCc2cccnc2)cc1,-35.1%
10,COc1cc(OC)c(C(=O)/C=C/c2ccccc2)c(O)c1O,21.4%
11,Cc1ccccc1C(=O)c1c[nH]c(C(=O)NCc2cccs2)c1,2.5%
12,COc1ccc(N(C(C)C(=O)N/N=C/c2ccc(OC(C)C)cc2)S(C)(=O)=O)cc1 (stereo unspecified),14.7%
13,COc1ccc(N2C(=O)c3ccccc3NC2c2cccnc2)cc1 (stereo unspecified),-14.4%
14,COc1ccc(CC(=O)N/N=C\c2cc(Br)c(O)c(Br)c2)cc1,17%
15,O=C(O)c1ccc(N2CCCCS2(=O)=O)cc1,-12.1%
16,O=[N+]([O-])c1ccc(N2CCN(C(=S)NCc3ccc(Cl)cc3)CC2)cc1,89% (active)
17,O=C(O)c1cccc(COc2ccccc2Cl)c1,97.2%
18,COC(=O)C1=C(CSc2nc3ccccc3s2)NC(=O)NC1c1ccc(F)cc1 (stereo unspecified),-25.4%
19,Cc1nc2ncnn2c(N2CCN(C(=O)c3cccc(F)c3)CC2)c1Cc1ccccc1,-1.9%
20,Cc1ccc(-n2cc(C(=O)c3ccc(N4CCN(C)CC4)cc3)nn2)cc1Cl,-52.8%
21,CCN(CC)Cc1c(O)ccc2c([N+](=O)[O-])c(C)n(-c3ccc(OC)cc3)c12,-5.7%
22,Cn1c(-c2ccccc2)cnc1SCC(N)=O,0.4%
23,CCOc1ccc(NC(=O)c2cccnc2Cl)c([N+](=O)[O-])c1,-27.8%
24,Cc1ccc2occ(/C=N/NC(=O)c3ccccc3O)c(=O)c2c1,-14.7%
